High-throughput results deposited in PubChem by National Center for Advancing Translational Sciences (NCATS).
Hits are enriched below; roughly 2.9% of the tested compounds scored in any of these assays.
DRD3 antagonist: antagonists of human D3 dopamine receptor; D3R cells, DiscoveRx beta-arrestin luminescence, antagonist mode; active compounds read low; 360,000 tested, 2.5% active; max response, negative = inhibition, %; in the data active = max response below about -50%; inconclusive = no clear call, values can overlap the other calls
Target sequence (P35462 whole entry, looked up): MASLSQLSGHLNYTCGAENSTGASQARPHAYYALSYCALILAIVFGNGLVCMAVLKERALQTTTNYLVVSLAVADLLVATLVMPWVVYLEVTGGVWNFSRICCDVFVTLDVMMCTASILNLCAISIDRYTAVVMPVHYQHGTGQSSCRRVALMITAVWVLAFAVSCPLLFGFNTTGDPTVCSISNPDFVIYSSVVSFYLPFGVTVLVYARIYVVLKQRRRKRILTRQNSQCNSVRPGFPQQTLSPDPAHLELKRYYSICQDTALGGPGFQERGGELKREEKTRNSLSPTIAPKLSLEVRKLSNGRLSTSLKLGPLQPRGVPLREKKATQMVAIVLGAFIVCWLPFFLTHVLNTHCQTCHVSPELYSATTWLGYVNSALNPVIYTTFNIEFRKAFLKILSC
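Cells plated overnight at 1500 cells/well, then exposed to library compounds with dopamine controls for 90 minutes at 37 degrees C. DiscoveRx reagent added for 30–60 minutes at room temperature; luminescence read, quantitative HTS format.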
a7 integrin act: integrin-mediated muscular dystrophy alleviation activation. alpha7betagal myoblasts, beta-gal FDG fluorescence, 48 h. Potency, µM (doses to about 38.3 µM), usual class: activators. 350,000 tested, 0.064% active. AID 624291; note: nearly all actives have a fitted effect of over 60% in size
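Alpha7betagal+/- myoblasts (passage 13) were plated 16-24 hr, then exposed to compounds (1:260 dilution of DMSO stock) for 48 hours at 37C. After MPER lysis, β-galactosidase reporter activity was read as FDG fluorescence (ex 480/em 540) after 30 minutes.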
B2AR arrestin: beta2AR (human) beta-arrestin recruitment activity; beta-arrestin recruitment to beta2AR, cell-based reporter; Potency, µM (highest dose often 46.1 µM), most hits filed as activators; P07550; 330,000 tested, 0.02% active; note: nearly all actives have a fitted effect of over 65% in size
IDH1 R132H inh: blocks human mutant IDH1 R132H enzyme. Potency, µM (series often up to 76.6 µM), usual class: inhibitors. O75874. 390,000 tested, 0.093% active. IDH1-R132H enzyme, NADPH consumption, diaphorase/resazurin fluorescence; note: nearly all actives have a fitted effect of over 65% in size
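IDH1-R132H (0.5 ug/mL) preincubated 30 min with compound, then NADPH (0.016 mM) and alpha-KG (2 mM) added; 80 min at RT, pH 7.5. Remaining NADPH coupled via diaphorase/resazurin to fluorescence (540/590 nm); concentration-response curves normalized to no-enzyme control.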
D3 ag: activates the human D3 dopamine receptor; P35462; D3R DiscoveRx beta-arrestin cells, luminescence, 90 min; max activation, %; 410,000 tested, 0.58% active; in the data active = max activation above about 30%
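Cells at 1500/well, incubated overnight, then treated with pinned compounds (dopamine as control) for 90 min at 37 degrees C. DiscoveRx reagent added for 30 - 60 minutes at room temperature; luminescence read.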
A number is an active result; i = inactive; ? = inconclusive; nt = no result given; ! = not active in a repeat. Unless noted, calls come from the whole dose curve; as a rule, active = well fitted curve in the direction sought with a large enough effect; inconclusive = small, poorly fitted or top-dose-only effect, or another doubt; inactive = no such curve, though single readings can be large; an effect the other way counts as inactive or inconclusive.

SMILES	DRD3 antagonist	a7 integrin act	B2AR arrestin	IDH1 R132H inh	D3 ag
COc1ccc(C=CC(=O)c2ccc(OCc3ccccc3)c(OC)c2)cc1OC	i	i	nt	i	i
CC(C)CC(=O)/C=C/n1c(=S)oc2ccccc21	i	i	i	i	i
Nc1nc(N)c(N=Nc2ccc(S(N)(=O)=O)cc2)c(=O)[nH]1	-55	i	i	i	i
CN(Cc1ccccc1)C(=O)[C@@H]1CCCN1C(=O)[C@@H]1CCCN1C(=O)c1cccc2ccccc12	-50.1	nt	nt	nt	i
O=C(O)CCCCCNC(=O)CCn1nnc2ccccc2c1=O	-51.6	i	i	i	i
COc1cc(C)c(S(=O)(=O)N2CCOCC2)cc1C	-85	i	i	i	i
CCCc1cc(=O)[nH]c(Nc2cc(OC)ccc2OC)n1	-52	i	i	i	i
CC(C)c1ccc(NC(=O)CN2C(=O)NC3(CCCC3)C2=O)cc1	i	i	i	i	i
CC(C)(C)c1cc(CCC(=O)NNC(=S)NC(=O)c2ccccc2)cc(C(C)(C)C)c1O	-79	i	i	i	i
O=C(CCNC(=O)c1ccco1)NCc1ccc(C(=O)O)cc1	i	i	i	i	i
COc1ccc(C(CNC(=O)c2cc3c(s2)CCC(C)C3)N2CCOCC2)cc1 (configuration not stated)	-103.2	i	i	i	i
CCOC(=O)C1CCN(S(=O)(=O)c2ccc3[nH]c(=O)oc3c2)CC1	i	i	i	i	i
CSc1cccc(NC(=S)N(CCCN2CCCC(C)C2)Cc2cccs2)c1 (configuration not stated)	-104	i	i	i	i
CC1(C(=O)NCCC#N)CCN1C(=O)C1(c2ccccc2)CC1 (configuration not stated)	-63.4	nt	nt	nt	i
COC(=O)c1[nH]c2ccc(C)cc2c1NC(=O)CN1CCN(c2ccccc2)CC1	i	i	i	i	35.9
COCCNCCOCCOc1ccc(Cl)c(C)c1	-52	i	i	i	i
Cc1cc2oc(=O)cc(CN3CCC(C)CC3)c2cc1Cl	-51.5	i	i	i	i
COc1ccc(-c2noc(CN(C(=O)C(C)Oc3ccc(C)cc3)C(C)C)n2)cc1 (configuration not stated)	nt	nt	nt	nt	i
Clc1cccc(OCCN2CCOCC2)c1	-66	i	i	i	i
Cc1cc(C)c(C(O)c2ncc(-c3cccc4ccccc34)[nH]2)c(C)c1 (configuration not stated)	?	nt	nt	nt	i
COc1ccccc1CNC(=O)c1cnc2sc(N3CCCCC3)nn2c1=O	nt	nt	nt	i	i
C[C@H](CCC(=O)OCc1cn(CC(=O)c2ccc(O)cc2)nn1)C1CC[C@H]2[C@@H]3CC[C@@H]4C[C@H](O)CC[C@]4(C)[C@H]3C[C@H](O)[C@]12C (some centres not stated)	i	i	nt	i	44
O=C1C2C(C(=O)N1/N=C/c1cc([N+](=O)[O-])c(O)cc1O)C1C=CC2C12CC2 (configuration not stated)	?	i	i	i	i
Cc1ccc(N2CC(C(=O)OCC(=O)c3ccc(F)cc3)CC2=O)cc1 (configuration not stated)	i	i	i	i	i
CC(C)COc1ccc(C(=O)N(Cc2ccco2)C2CCS(=O)(=O)C2)cc1 (configuration not stated)	i	i	i	i	i
SMILES	DRD3 antagonist	a7 integrin act	B2AR arrestin	IDH1 R132H inh	D3 ag
CCOC(=O)c1cnc(-c2ccccc2)nc1N1CCOCC1	i	i	i	i	i
O=S(=O)(c1ccc2ccccc2c1)N1CCN(C2CCN(Cc3ccccc3)CC2)CC1	-61	i	i	i	i
Cc1cc([N+](=O)[O-])ccc1NC(=S)NC(=O)Cc1ccccc1	-61	i	i	i	i
CCOc1ccc(CCNC(=O)c2cc3c(=O)n(C)c4ccccc4c3n2C)cc1OCC	nt	nt	nt	i	i
COCc1cc(C)n(CC(=O)Nc2cccc(C(C)=O)c2)c(=O)c1C#N	nt	nt	nt	i	i
NS(=O)(=O)c1ccc(NC(=S)NCc2ccccc2Cl)cc1	-68	i	i	i	i
CCn1nccc1NC(=O)c1csc([C@@H]2O[C@H](CO)[C@H](O)[C@H](O)[C@H]2O)n1	?	nt	nt	nt	37.0
Cc1ccc(N2C(=O)c3n[nH]c(C)c3C2c2ccccc2Cl)cc1 (configuration not stated)	nt	nt	nt	i	i
Cc1ccc(C(=O)c2cc([N+](=O)[O-])ccc2N2CC(C)OC(C)C2)cc1 (configuration not stated)	?	i	i	i	i
N#CC1=C(N)OC2=C(C(=O)CCC2)C1c1ccc(OC(=O)N2CCOCC2)cc1 (configuration not stated)	-80	i	i	i	i
COc1cc(O)cc(O)c1C(=O)/C=C/c1ccccc1	i	i	i	i	i
Cc1c(Cl)cccc1-n1c(SCC(=O)NCc2ccccc2)nc2n[nH]c(C)c2c1=N	nt	nt	nt	i	i
CN(C)CCCn1c(NC(=O)C2CCCCC2)nc2ccccc21	-52	i	i	i	i
COc1ccc(C(=O)CSc2cc(C)[nH]c(=O)n2)cc1	-51.1	i	i	i	i
O=C(Nc1ccccc1C(=O)OCc1cc(=O)n2ccsc2n1)c1cccc(F)c1	nt	nt	nt	i	i
Cc1ccc(-c2nnc(Nc3cccc(C(F)(F)F)c3)c3ccccc23)cc1S(=O)(=O)N1CCOCC1	nt	nt	nt	i	i
Cc1ccccc1CS(=O)(=O)c1nnc([C@H](Cc2ccccc2)NC(=O)OC(C)(C)C)o1	-53	i	i	i	i
CC1(Oc2ccc(Cl)cc2)CCN(Cc2ccc(OC(F)(F)F)cc2)C1 (configuration not stated)	i	nt	nt	nt	i
O=Cc1ccc2ccc3cccnc3c2n1	i	i	i	i	i
Cc1ccccc1Oc1ccc2c(c1)[C@@H]1C[C@H]3[C@@H](C(=O)N1CC2)[C@H](C)ON3C	i	i	nt	i	30.9
Cc1ccc(CN2C(=O)C(Cc3ccccc3)Nc3ncnc(N4CCCCC4)c32)cc1 (configuration not stated)	-83.8!	i	i	i	i
CCC(CC)C(=O)Nc1cccc(/C(C)=N/NC(=O)c2c(Br)cnn2C)c1	-51	i	i	i	i
CC1(Oc2ccc(Cl)cc2)CCN(Cc2ccc(-c3ccccn3)cc2)C1 (configuration not stated)	-121	nt	nt	nt	i
CN(CCCCOc1ccc(F)cc1)Cc1ccccc1	-83	i	i	i	i
COC(=O)c1ccc(Nc2ncnc3c2nc2n3CCCC2)cc1	nt	nt	nt	i	i
CC(=O)NC(c1ccc(C)cc1)c1cc(Cl)c2cccnc2c1O (configuration not stated)	-79.3	i	i	i	i
COCCCN1C(=O)C(CC(=O)NCCCN(C)C)CC(C(=O)N2CCCCCC2)=C1C (configuration not stated)	i	nt	nt	nt	i
